Compound activity: PubChem, National Center for Advancing Translational Sciences (NCATS)
Rows were chosen to be rich in hits. Some 21% of all compounds tested hit in one or more screens of this group.
Pf growth 48h: inhibits P. falciparum growth in the first generation, 48 h | P. falciparum luciferase growth in erythrocytes, 48 h | Potency, µM (highest dose often 28.7 µM), hits mostly inhibitors | hit rate 5.9% among 310,000 | AID 504832
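Erythrocytes infected with P. falciparum carrying an integrated firefly luciferase reporter (2% hematocrit, 0.1% parasitemia final) were exposed to compounds in RPMI 1640 with 0.5% Albumax at 37 C, 5% CO2. Growth inhibition was scored as reduced luminescence.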
Shiga toxin inh: Shiga toxin inhibition. inhibition, % at 38.7 µM. Vero cells, Shiga toxin protein synthesis inhibition reporter. AID 2315. hit rate 9.2% among 290,000; in the data active means inhibition mostly above about 28%, no sharp cut-off; inactive means mostly below about 43%
Pf growth 96h: inhibits malaria parasite growth, 96 h. Potency, µM (doses to about 28.7 µM), most hits filed as inhibitors. hit rate 6.9% among 320,000. P. falciparum luciferase reporter growth, 96 h. AID 504834
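Delayed-death screen, second-generation endpoint: infected erythrocytes, 2% hematocrit, 0.05% parasitemia final; 96 hours at 37 C, 5% CO2; luciferase detection reagent; luminescence decrease equals reduced growth.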
Sm TGR inh: blocks Schistosoma mansoni thioredoxin glutathione reductase | Q962Y6 | purified TGR, DTNB reduction, TNB absorbance 405 nm | Potency, µM (doses to about 114 µM), usual class: inhibitors | hit rate 3% among 360,000; further: nearly all actives have a fitted effect of over 60% in size
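Kinetic colorimetric format: TGR-catalysed, NADPH-driven DTNB reduction monitored via TNB absorbance. Enzyme dispensed at 20 nM; compound exposure 15 min at room temperature before reaction start.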
NS1 function inh: influenza NS1 inhibition. AID 2326. hit rate 0.4% among 270,000. Potency, µM (highest dose often 46.1 µM); calls by dose curve; further: actives are rising curves; nearly all actives have a fitted effect of over 50% in size
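Read-out: OD600 growth recovery of NS1-expressing budding yeast. Cells grown overnight at 30C in -URA glucose medium, washed, resuspended and diluted 1:100 in 2% galactose assay medium, pH 6.0. Same strain lacking NS1 served as positive control.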
CHX counter: counter-screen for Shiga toxin inhibitors: cycloheximide protein synthesis inhibition | cell reporter, cycloheximide protein synthesis inhibition counterscreen | max response, % | hit rate 12% among 300,000 | AID 2314; in the data active means max response mostly above about 13%, no sharp cut-off; inactive means mostly below about 14%; further: read at 38.3 µM for the half of the compounds with a filed dose
Of the large screens only hits and unclear results are named; the others gave an inactive call. Unless noted, the call rests on the fitted dose curve; in most records, active means well fitted curve in the direction sought with a large enough effect; inconclusive means small, poorly fitted or top-dose-only effect, or another doubt; inactive means no such curve, though single readings can be large; an effect the other way counts as inactive or inconclusive.

Cc1csc(N/N=C/c2ccc(O)c([N+](=O)[O-])c2)n1	Pf growth 96h inconclusive, Sm TGR inh 10µM (no result: Pf growth 48h)
O=C(NC12CC3CC(CC(C3)C1)C2)c1ccc(-c2ccc(Cl)cc2)o1	Shiga toxin inh 128.6, Pf growth 96h inconclusive, CHX counter 85.2
COc1nccnc1NS(=O)(=O)c1ccc(NC(=S)NC(=O)c2cccnc2)cc1	Pf growth 48h inconclusive, Pf growth 96h inconclusive, Sm TGR inh 20µM
Cc1ccc(Oc2ccc(Oc3ccc(C)cc3)nn2)cc1	none
Cc1ccc2nc(CN3CCN(S(=O)(=O)c4ccccc4)CC3)oc2c1	none (no result: Pf growth 48h, Shiga toxin inh, Pf growth 96h, NS1 function inh, CHX counter)
CCOC(=O)c1c(NC(=O)C(F)(OC)C(F)(F)F)sc2c1CCN(C)C2 (stereo unspecified)	Pf growth 48h inconclusive, Pf growth 96h 10µM
O=C(/C=C/c1ccc(S(=O)(=O)N2CCOCC2)cc1)NCc1ccccc1	Pf growth 96h inconclusive
N#Cc1ccccc1NC(=O)CSc1nnc(-c2ccccc2)n1-c1ccccc1	Pf growth 48h inconclusive
O=C(COc1ccc(Cl)cc1)NC1CCSC1=O (stereo unspecified)	Shiga toxin inh 53, CHX counter 19
CCNC(=O)/C=C/c1cccc(Br)c1	none (no result: Shiga toxin inh, Sm TGR inh, NS1 function inh, CHX counter)
Cc1[nH]n(-c2ccc(S(=O)(=O)O)cc2)c(=O)c1N=Nc1ccccc1	none (no result: Pf growth 48h, Shiga toxin inh, Pf growth 96h, Sm TGR inh, CHX counter)
Nn1c(C2CCC2)nc2cc(Cl)ccc2c1=O	Pf growth 96h inconclusive (no result: Shiga toxin inh)
COc1ccc(-n2cnc3cc(NC(=O)c4ccco4)ccc32)cc1	Pf growth 96h 2.3µM (no result: Pf growth 48h)
COC/C=C/C1=CC2=CC(=O)C(C)(OC(=O)c3cnc4ccccc4n3)C(=O)C2=CN1c1ccccc1 (stereo unspecified)	Pf growth 48h inconclusive, Pf growth 96h inconclusive, Sm TGR inh 22µM
O=c1oc(-c2ccc(C(F)(F)F)cc2)nn1Cc1cc(Cl)ccc1O	none (no result: Pf growth 48h, Pf growth 96h, Sm TGR inh, NS1 function inh)
Cc1cc(C(=O)N2CCc3c([nH]c4ccccc34)C2c2cccc(Cl)c2)nn1C (stereo unspecified)	Pf growth 48h inconclusive, Shiga toxin inh 50, Pf growth 96h 12µM, CHX counter 45
COc1ccc(S(=O)(=O)NCC(c2ccco2)N2CCc3ccccc32)cc1 (stereo unspecified)	Pf growth 48h 9.3µM, Pf growth 96h inconclusive (no result: Shiga toxin inh, NS1 function inh, CHX counter)
C[C@H](NC(=O)c1nc[nH]c1C(=O)NCCCCCNC(=O)OC(C)(C)C)C(=O)OCc1ccccc1	none
CCCNS(=O)(=O)c1ccc(CCC(=O)Nc2cc(Cl)ccc2Oc2ccccc2)cc1	Pf growth 48h 13.1µM
CC(=O)Nc1ccc(C2=NN(Cc3nnc(-c4ccccc4)o3)C(=O)SC2)cc1	Pf growth 48h inconclusive, Shiga toxin inh 16, Pf growth 96h inconclusive, NS1 function inh inconclusive
CC(C)(C)c1ccc(O)c(CN(Cc2cc(C(C)(C)C)ccc2O)C2CCCCC2)c1	none (no result: Pf growth 48h, Shiga toxin inh, Pf growth 96h, Sm TGR inh, CHX counter)
CC(SCc1ccccc1)C(=O)Nc1ccccc1Br (stereo unspecified)	CHX counter 42.3 (no result: Shiga toxin inh)
COCCn1nnnc1C(C(C)C)N(Cc1ccccc1)Cc1cc2cc(OC)ccc2[nH]c1=O (stereo unspecified)	Pf growth 48h 8.3µM
Cc1ccc2c(c1)nnn2C1CCN(S(=O)(=O)c2ccc3ccccc3c2)CC1	Pf growth 48h 10µM
Cc1ccc(NC(=O)c2ccc(OCC3CCCO3)cc2)nc1 (stereo unspecified)	none (no result: Shiga toxin inh, NS1 function inh, CHX counter)
CN(C)C(=O)CSc1cccc2cccnc12	CHX counter 12
Cc1ccc(-c2nnc(Nc3ccc(OCC(N)=O)cc3)c3ccccc23)cc1S(N)(=O)=O	Pf growth 48h 13µM
CCCN(CC1CCCO1)C(=O)CCc1nnc(CCc2ccc(OC)cc2)o1 (stereo unspecified)	CHX counter 27
COc1ccccc1NC(=O)c1cccc(N2C(=O)C3C4C=CC(C4)C3C2=O)c1 (stereo unspecified)	Pf growth 96h inconclusive
COc1cc2c(cc1OC)C(c1cc3cc4c(cc3[nH]c1=O)OCO4)N(C(=O)C1CC1)CC2 (stereo unspecified)	Pf growth 48h 13.1µM
COc1ccc(Cc2nc3ccc(C(=O)NCCc4ccncc4)cc3o2)cc1OC	none
CCOc1cc(C=O)ccc1OCCSc1ccc(Cl)cc1	none
CCn1c(SCC(=O)NNC(=O)c2ccc(C)cc2)nnc1-c1ccco1	none (no result: Sm TGR inh)
CNc1nc2c3ccccc3n(C(C)=O)c2s1	Pf growth 96h inconclusive (no result: Pf growth 48h)
Cc1nc(CC(=O)Nc2nccs2)cs1	none
CCOC(=O)Cn1nnc(-c2cccc(OC)c2)n1	Shiga toxin inh 109, CHX counter 43 (no result: Pf growth 96h)
CCCCC(c1nnnn1CC1CCCO1)N1CCN(c2nc3ccccc3s2)CC1 (stereo unspecified)	Pf growth 48h 13µM
O=C(C1CCN(Cc2ccccc2)CC1)N1CCCC1	none (no result: Pf growth 96h)
c1ccc(-c2cn3nc(-c4ccccc4)c(-c4ccccc4)nc3n2)cc1	none
COc1ccc(-c2nc(SCC(=O)c3ccc(OC)c(Br)c3)n[nH]2)cc1	none (no result: Pf growth 48h, Shiga toxin inh, Pf growth 96h, NS1 function inh, CHX counter)
COc1cccc(/C=N/n2c(=S)n(C)c3cc(C)c(C)cc32)c1OC	Pf growth 48h inconclusive
O=C(c1ccco1)N1CCN(C2CC(=O)N(c3ccc(C(F)(F)F)cc3)C2=O)CC1 (stereo unspecified)	Sm TGR inh 50µM
COc1cc(OC)cc(C(=O)NC(=S)N2CCCCCC2)c1	Pf growth 48h inconclusive
Cc1c(C(=O)Nc2ccc(F)cc2)oc2ccc(S(=O)(=O)N3CCC4(CC3)OCCO4)cc12	Pf growth 48h 9.28µM, Pf growth 96h inconclusive, NS1 function inh inconclusive
Cc1nn2c(NCCCN(C)C)c3c(nc2c1-c1ccccc1)CCC3	Pf growth 96h 10.4µM (no result: Pf growth 48h)
O=C(CN1C(=O)NC2(CCCCC2)C1=O)N1CCN(S(=O)(=O)c2cccc([N+](=O)[O-])c2)CC1	none (no result: Shiga toxin inh, NS1 function inh, CHX counter)
O=[N+]([O-])c1cccc(-c2cn3nc(-c4ccccc4)c(-c4ccccc4)nc3n2)c1	Pf growth 48h 9.3µM, Pf growth 96h inconclusive
COc1cc(C(=O)OCC(=O)N2CCCCC2C)cc(NC(=O)c2cccs2)c1OC (stereo unspecified)	Pf growth 48h 0.12µM, Pf growth 96h inconclusive (no result: NS1 function inh)
